Pf growth 48h = P. falciparum growth inhibition at 48 hours (one generation) | P. falciparum luciferase growth in erythrocytes, 48 h | Potency, µM (doses to about 28.7 µM), without a hit: at the top dose activity change, negative = inhibition, usual class: inhibitors | 5.9% of 310,000 active | AID 504832; also: potency is read from the fitted curve at half-maximal effect; % is scaled to controls: 0 for no effect and ±100 for the full control effect
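Cell-based growth assay: transgenic P. falciparum expressing firefly luciferase, cultured in red cells within RPMI 1640 containing 0.5% w/v Albumax, 24 mM bicarbonate and gentamycin. A drop in luciferase activity indicates inhibition.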
SARS PLpro yeast = SARS-CoV PLP inhibition in yeast. S. cerevisiae expressing SARS-CoV PLpro, growth rescue. Potency, µM (titrated, usually from 32.9 µM), without a hit: at the top dose activity, positive = growth rescue, usual class: activators. 0.19% of 330,000 active. AID 485353; calls by dose curve; also: potency is read from the fitted curve at half-maximal effect; 0% is about no effect; nearly all actives have a fitted effect of over 55% in size
HCMV antiviral = blocks human cytomegalovirus replication | HFF cells, HCMV-luciferase reporter, 72 h; hits give low values | activity change, negative = inhibition, % at 57.5 µM | 4.5% of 410,000 active; in the data active = activity change below about -60%; inconclusive = no clear call, values can overlap the other calls; inactive = above about -39%; also: % is scaled to controls: 0 for no effect and ±100 for the full control effect
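Luciferase read-out from HCMV-luciferase-infected HFFs (MOI 1 PFU/cell) 72 h post infection at 37C; compounds added after 16 h cell attachment; activity normalized between buffer-only basal and Salinomycin (10uM) inhibitor controls.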
HCV inh = inhibitors of hepatitis C virus infection; 3.4% of 340,000 active; Potency, µM (titrated, usually from 41.8 µM), inactives show at the top dose activity change, negative = inhibition, hits mostly inhibitors; AID 651820; Huh7.5.1 HCVcc-Cre infection, luciferase reporter, 44 h; also: potency is read from the fitted curve at half-maximal effect; % is scaled to controls: 0 for no effect and ±100 for the full control effect
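After 44 h co-culture of compound, cells and HCVcc-Cre (~0.5 moi), substrate is added for 15 min at room temperature and luciferase measured over 15 sec. Cells were seeded at 1,000/well and pre-cultured 4 h.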
Pf growth 96h = P. falciparum growth inhibition at 96 hour, primary screen for plastid delayed-death inhibitors. P. falciparum luciferase reporter growth, 96 h. AID 504834. 6.9% of 320,000 active. Potency, µM (doses to about 28.7 µM), without a hit: top-dose activity change, negative = inhibition, most hits filed as inhibitors; also: potency is read from the fitted curve at half-maximal effect; % is scaled to controls: 0 for no effect and ±100 for the full control effect
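Cell-based qHTS: luciferase-tagged P. falciparum in erythrocytes (2% hematocrit, 0.05% parasitemia final) incubated with compounds for 96 hours, 37 C, 5% CO2; luciferase detection reagent then added and luminescence measured.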
Sm TGR inh = blocks Schistosoma mansoni thioredoxin glutathione reductase. Q962Y6. purified TGR, DTNB reduction, TNB absorbance 405 nm. Potency, µM (titrated, usually from 114 µM), inactives show at the top dose activity change, negative = inhibition, most hits filed as inhibitors. 3% of 360,000 active. AID 485364; also: potency is read from the fitted curve at half-maximal effect; % is scaled to controls: 0 for no effect and ±100 for the full control effect; nearly all actives have a fitted effect of over 60% in size
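First, TGR (20 nM dispensed) and NADPH were mixed with compound. Second, a 15 min room-temperature incubation followed. Third, further NADPH and then DTNB were added to start the reaction. Finally, TNB absorbance was monitored kinetically.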
Active calls of the source: *; [ ] = remark or other dose. A selection: hits, their analogues and other compounds. The true share with any hit is near 15%. Unless noted, calls follow the shape of the dose curve; as a rule, active = well fitted curve in the direction sought with a large enough effect; inconclusive = small, poorly fitted or top-dose-only effect, or another doubt; inactive = no such curve, though single readings can be large; an effect the other way counts as inactive or inconclusive.

`COCCNC(=S)N1CCc2cc(OC)c(OC)cc2C1COc1ccc(F)cc1` (stereo unspecified) gave Pf growth 48h inconclusive, SARS PLpro yeast 1%, HCMV antiviral 18, HCV inh -14%, Pf growth 96h 35% and Sm TGR inh 8%.
Screening COc1ccc(C)cc1NC(=O)CSc1nnc(-c2ccccn2)n1Cc1ccco1 returned Pf growth 48h 2%, SARS PLpro yeast -1%, HCMV antiviral 33, HCV inh -14%, Pf growth 96h -22% and Sm TGR inh 10%.
`COc1ccc2[nH]c3c(N4CC(C)OC(C)C4)ncnc3c2c1` (stereo unspecified) gave SARS PLpro yeast 0%, HCMV antiviral inconclusive, HCV inh -22%, Pf growth 96h inconclusive and Sm TGR inh -2%.
COc1ccc(OC)c(S(=O)(=O)Nc2cc(OC)c(Cl)cc2OC)c1 was read as Pf growth 48h 9%, HCMV antiviral -9, HCV inh 8%, Pf growth 96h 21% and Sm TGR inh -29%.
Screening COc1ccc(-n2c(NCCN(C)C)nc3sc4c(c3c2=O)CCCCC4)cc1 returned SARS PLpro yeast 10%, HCMV antiviral -107*, HCV inh inconclusive, Pf growth 96h inconclusive and Sm TGR inh -10%.
`COc1ccc(-c2cc(C(=O)Nc3cc(OC)c(OC)c(OC)c3)no2)cc1OC` gave Pf growth 48h 77%, SARS PLpro yeast inconclusive, HCMV antiviral 23, HCV inh inconclusive, Pf growth 96h inconclusive and Sm TGR inh -1%.
Screening Nc1cc(Nc2ccccc2)ccn1 returned Pf growth 48h inconclusive, SARS PLpro yeast 0%, HCMV antiviral -25, HCV inh -2%, Pf growth 96h inconclusive and Sm TGR inh 6%.
For CCN(c1ccccc1)c1cc2ccccc2c(=O)[nH]1 the results were Pf growth 48h inconclusive, SARS PLpro yeast -18%, HCMV antiviral -64*, HCV inh -18%, Pf growth 96h 4% and Sm TGR inh -10%.
`NS(=O)(=O)c1ccc(N=Cc2c(O)n(-c3nccs3)c(=O)c3ccccc23)cc1` gave Pf growth 48h 4.7µM*, SARS PLpro yeast 1%, HCMV antiviral -27, HCV inh 9%, Pf growth 96h inconclusive and Sm TGR inh -1%.
`Cc1cc(=O)oc2c(C)c(OC3CCCCC3=O)ccc12` (stereo unspecified) gave SARS PLpro yeast -2%, HCMV antiviral 23, HCV inh -6%, Pf growth 96h -10% and Sm TGR inh 3%.
O=C(/C=C/c1cccnc1)c1ccc(O)cc1 was read as Pf growth 48h inconclusive, SARS PLpro yeast 0%, HCMV antiviral -88*, HCV inh -15%, Pf growth 96h -9% and Sm TGR inh 45µM*.
For COCCN(CC(=O)Nc1cccc(C)c1C)C(=O)c1cc(-c2ccncc2)nc2ccccc12 the results were Pf growth 48h 10µM*, SARS PLpro yeast 4%, HCMV antiviral 12, HCV inh -22%, Pf growth 96h 8.3µM* and Sm TGR inh -8%.
Screening COc1cccc(/C=N/NC(=O)c2cc(-c3cccn3C)n[nH]2)c1 returned Pf growth 48h inconclusive, SARS PLpro yeast -1%, HCMV antiviral -21, HCV inh -11%, Pf growth 96h 12µM* and Sm TGR inh -24%.
For CCc1ccc(-c2nc(SCC(=O)N(CCOC)c3c(N)n(Cc4ccccc4)c(=O)[nH]c3=O)n[nH]2)cc1 the results were Pf growth 48h 16%, SARS PLpro yeast 7%, HCMV antiviral -79*, HCV inh -2%, Pf growth 96h 34% and Sm TGR inh -20%.
For Cc1cc2oc(C(=O)Nc3ccc(S(=O)(=O)N4CCCC(C)C4)cc3)cc(=O)c2cc1Cl (stereo unspecified) the results were Pf growth 48h 13µM*, SARS PLpro yeast -22%, HCMV antiviral -18, HCV inh 1%, Pf growth 96h inconclusive and Sm TGR inh -1%.
For COc1ccc(N(C)S(=O)(=O)c2cccc(C(=O)NC3CCCC(C)C3C)c2)cc1 (stereo unspecified) the results were Pf growth 48h inconclusive, SARS PLpro yeast 0%, HCMV antiviral -32, HCV inh inconclusive, Pf growth 96h inconclusive and Sm TGR inh 2%.
For COc1cc(C2c3cc4c(c(O)c3CC3COC(=O)C32)OCO4)cc(OC)c1OC (stereo unspecified) the results were HCMV antiviral -83* and HCV inh -19%.
O=C(Nc1nonc1NC(=O)c1cccs1)c1cccs1 was read as Pf growth 48h 6%, SARS PLpro yeast 2%, HCMV antiviral -93*, HCV inh 4µM*, Pf growth 96h -15% and Sm TGR inh 1%.
CC(C)(C)C(=O)Nc1cc2nn(-c3ccccc3)nc2cc1Cl was read as SARS PLpro yeast 5%, HCMV antiviral -88*, HCV inh 13%, Pf growth 96h 5% and Sm TGR inh -7%.
O=C(/C=C/c1ccco1)NC(=S)Nc1ccccc1 was read as Pf growth 48h 9%, SARS PLpro yeast -6%, HCMV antiviral 127, HCV inh 2%, Pf growth 96h 261% and Sm TGR inh inconclusive.
For COc1ccc(NC(=O)c2cc(C3CC3)nc3c2c(C)nn3-c2ccccc2)c(OC)c1 the results were HCMV antiviral -1 and Sm TGR inh -2%.
For CCCn1nc(NC(=O)c2cccs2)c2cc3cccc(C)c3nc21 the results were Pf growth 48h inconclusive, SARS PLpro yeast -3%, HCMV antiviral -6, HCV inh -21%, Pf growth 96h inconclusive and Sm TGR inh -31%.
`Cc1nn2c(-c3cccc(NC(=O)c4ccco4)c3)nnc2c2ccccc12` gave Pf growth 48h 9.3µM*, SARS PLpro yeast -11%, HCMV antiviral inconclusive, HCV inh inconclusive, Pf growth 96h 53% and Sm TGR inh -15%.
CCOc1ccc(NC(=O)CN2CCC(n3cnc4cc(F)ccc43)CC2)cc1 was read as Pf growth 48h inconclusive, SARS PLpro yeast 0%, HCMV antiviral inconclusive, HCV inh -20%, Pf growth 96h -14% and Sm TGR inh 4%.
C/C(CC(=O)Nc1ccc(Cl)c(Cl)c1)=N\NC(N)=S was read as Pf growth 48h 13µM*, SARS PLpro yeast 12%, HCMV antiviral 36, HCV inh inconclusive, Pf growth 96h 6% and Sm TGR inh 5%.
Screening Cc1nc2nc(SCC(=O)NCc3ccco3)nn2c(C)c1Cc1c(F)cccc1Cl returned Pf growth 48h -3%, SARS PLpro yeast -1%, HCMV antiviral -24, HCV inh -29%, Pf growth 96h inconclusive and Sm TGR inh 50µM*.
CC(=O)c1ccc(N2CCN(C(=O)CCCCn3c(=O)[nH]c4ccsc4c3=O)CC2)cc1 was read as HCMV antiviral -4 and Sm TGR inh -4%.
